FAS TE block: blocks the thioesterase domain of human fatty acid synthase; P49327; recombinant FAS-TE, OMFH fluorogenic substrate, fluorescence endpoint; inhibition, % at 15 µM; 0.67% of 360,000 active;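 active = compounds whose normalised, plate-corrected inhibition of enzyme fluorescence in the single-dose primary screen is 50% or more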
rCAG binder: r(CAG) repeat RNA binding; 1.3% of 370,000 active; TO-PRO-1 dye displacement fluorescence; inhibition, % at 3 µM; AID 651821;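 active = inhibition above the plate cutoff, the mean of all test compounds on that plate plus 3 SD, cut at about 35% in these data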;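 also: higher means more dye released from RNA so lower well fluorescence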
Myeloid diff 2: myeloid differentiation induction | ER-HoxA9 myeloid progenitors, lysozyme-GFP differentiation, flow cytometry | calls only at 10 µM | 1% of 360,000 active | AID 624256;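 active = normalized GFP-positive differentiation at or above the plate's own cutoff, the solvent-only control mean plus 3 SD; inconclusive = no clear call, values can overlap the other calls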;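 also: cells exposed to compound for four days before flow analysis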
GRIN3A LBD mod: modulates the human NR3A ligand-binding domain; NR3A LBD differential scanning fluorimetry, Tm shift; 0% = protein alone, 100% = glycine-bound protein; Tm shift relative to glycine control, % at 25 µM; 2.5% of 340,000 active; AID 1259313;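 active = melting temperature shift of at least 10% of the positive control shift, at one fixed dose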
MPTP block: blocks calcium-induced mitochondrial swelling | isolated mouse mitochondria, Ca2+ swelling absorbance, 30 min | inhibition, % at 10 µM | 1.4% of 360,000 active;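 active = inhibition of 50% or more, scaled per plate between neutral and stimulator controls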
rCAG bind conf: r(CAG) RNA repeat binding, confirmation | shares compounds with rCAG binder | TO-PRO-1 dye displacement fluorescence | inhibition, % at 3 µM | 70% of 4,300 active | AID 652065;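 active = inhibition above a per-plate cutoff, the mean inhibition of sample wells plus 3 SD, cut at about 35% in these data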;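 also: loss of TO-PRO-1 fluorescence as compound displaces dye from 1x1 AA loop RNA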
dCAG dye counter: disrupts DNA CAG TO-PRO-1 complex, flagging rCAG hits. shares compounds with rCAG binder. AID 652068. 94% of 4,300 active. inhibition, % at 3 µM. d(CAG) DNA oligo TO-PRO-1 dye displacement, fluorescence;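 active = inhibition above its plate's cutoff, the mean test-well inhibition plus 3 SD, cut at about 4.8% in these data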;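 also: hits displace the dye from DNA and so lower well fluorescence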
dCAG dye DR: disrupts DNA CAG TO-PRO-1 complex in dose response; IC50, µM; DNA CAG/GTC duplex TO-PRO-1 dye displacement fluorescence; shares compounds with rCAG binder; AID 686960; 20% of 250 active; in the data active = IC50 below about 10 µM
A number is an active result; n = inactive; u = inconclusive; x = no result given; + = active, no number. Hits are enriched below; roughly 5.7% of the tested compounds scored in any of these assays.

SMILES	FAS TE block	rCAG binder	Myeloid diff 2	GRIN3A LBD mod	MPTP block	rCAG bind conf	dCAG dye counter	others
CC(C)CN(C(=O)COC(=O)c1ccccc1SCC(=O)N1CCCC1)C1CCS(=O)(=O)C1 (configuration not stated)	n	n	n	n	n	x	x
O=C(Nc1ccccc1C(=O)Nc1nnc(C(F)(F)F)s1)c1ccccc1Cl	n	65.1	n	18.2	n	70.8	29.6
Fc1ccccc1NC(=S)N1CCN(Cc2ccc3c(c2)OCO3)CC1	n	n	n	n	n	x	x
CCC(C)Sc1cc(-c2nc3ccccn3c2NC2CCCCC2)ccc1OC (configuration not stated)	n	n	n	n	n	x	x
CC(=O)Nc1nc(-c2ccc([N+](=O)[O-])cc2)cs1	n	n	n	n	n	x	x
Cc1ccc(NC(=O)C2CCN(S(=O)(=O)c3cccs3)CC2)cc1C	n	x	n	n	n	x	x
CCCNC(=S)N1CCC(NC(=O)C2CCCCC2)CC1	n	n	n	n	n	x	x
COc1cccc(CNC(=O)[C@@H]2CCCN2C(=O)OC(C)(C)C)c1	n	n	n	x	n	x	x
O=C(O)c1ccccc1NC(=O)c1ccccc1Nc1ccccc1	n	83	+	n	n	67	29
COC(=O)[C@]12C[C@H](CC(=O)N3CCOCC3)C(=O)N(CCC3=CCCCC3)C1=C[C@H](C1CCCC1)O[C@@H]2C	x	n	x	x	x	x	x
Cc1ccccc1OCC(=O)OCC(=O)NC1CCCC1	n	n	n	x	n	x	x
COC(=O)c1ccccc1NCc1cc(=O)oc2cc(O)c(O)cc12	n	36.3	n	n	n	52.1	22.8
O=C(NC1CCCCN(Cc2cccc(C(F)(F)F)c2)C1=O)c1ccc(F)cc1 (configuration not stated)	x	n	x	x	x	x	x
CCNC(=O)C(=O)N/N=C/c1cc([N+](=O)[O-])ccc1O	n	n	n	n	n	x	x
COc1cc(/C=C(/C#N)c2nc(-c3cc4ccccc4oc3=O)cs2)cc([N+](=O)[O-])c1O	x	n	x	x	x	x	x
CCCCCCCC(=O)Nc1ccc(S(=O)(=O)Nc2nccs2)cc1	n	54.9	n	n	n	41.0	18.4
CC(C)C(Sc1nc(-c2ccccc2)cc(-c2ccccc2)c1C#N)C(=O)O (configuration not stated)	n	83.2	n	n	n	85.7	51.3
Cc1cc(-c2csc(NC(=O)c3cc4ccccc4o3)n2)c(C)n1C	n	44.2	n	n	n	52.2	25.4
CCCCC[C@@H]1C=C(C(=O)O)[C@H](c2ccc(OC)c(OC)c2)N1S(=O)(=O)c1ccc(C)cc1	n	50	n	n	n	44	14
COc1ccc2nc(-n3c(O)c(C4=c5ccccc5=NC4=O)[nH]c3=S)sc2c1	n	49.5	n	16.7	n	93.6	78.5
COc1cc(-c2cc(NC(C)=O)c3ncc(-c4ccc(C(C)=O)cc4)n3c2)cc(OC)c1OC	n	n	n	x	n	x	x
COc1cccc(/C=N\NC(=O)Cn2nnc3ccccc32)c1O	n	n	n	n	n	x	x
Cc1ncc(CO)c2c1Oc1nc(-c3ccccc3)nc(SCC(=O)Nc3cccc(O)c3)c1C2	n	58	n	n	n	n	17
COc1ccccc1NS(=O)(=O)c1cccc(-n2c(O)c(C=Nc3ccccc3C(=O)O)c3ccccc3c2=O)c1	n	91	n	n	n	91	73
FC(F)(F)c1ccc(/C=N/n2c(COc3ccccc3)n[nH]c2=S)cc1	n	51	n	n	n	37	8.5
SMILES	FAS TE block	rCAG binder	Myeloid diff 2	GRIN3A LBD mod	MPTP block	rCAG bind conf	dCAG dye counter	others
O=C1S/C(=C\C=C\c2ccco2)C(=O)N1c1ccc(O)cc1	n	38	n	n	n	n	9.9
NC(=S)NN=C1c2ccccc2-c2ccccc21	n	n	n	n	n	x	x
Cc1cccc(NC(=S)N(CCCN2CCOCC2)Cc2cn(C)c3ccccc23)c1	n	n	n	n	n	x	x
CN1CCN(C2CCN(c3ccc(Nc4nnc(Cl)c(Nc5ccccc5S(C)(=O)=O)n4)c(OC(CF)CF)c3)CC2)CC1	n	n	n	n	n	x	x
CC(=O)c1ccc(OCc2c(-c3ccccc3)nnn2CC(=O)NS(=O)(=O)c2ccc(C)cc2)cc1	n	48.4	n	x	n	60.4	15.2
O=C(O)CSc1nc(-c2ccc(Cl)cc2)nc2c1oc1ccccc12	n	41.5	n	n	n	82.0	62.1
O=c1oc2ccccc2cc1-c1nc(-c2cccs2)cs1	n	41	n	n	n	n	8.6
CC[C@@H]1C=C(C(=O)O)[C@H](c2ccc(Cl)c(Cl)c2)N1S(=O)(=O)c1ccc(C)cc1	n	46	n	n	n	41	12
CCOc1ccc(C=Nn2c(-c3cccc(OC(C)C)c3)n[nH]c2=S)cc1	x	44	x	x	x	46	11
O=C(CSc1nc2ccccc2c(=O)n1-c1ccc(Cl)cc1)NNC(=S)Nc1ccccc1	x	49	x	x	x	38	17
O=S1(=O)c2ccc(N3CCC[C@H]3CO)cc2O[C@@H]2CCN1C2	x	n	x	x	x	x	x
COc1ccccc1NS(=O)(=O)c1cc(C(=O)Nc2ccc(S(=O)(=O)Nc3onc(C)c3C)cc2)ccc1C	n	70	n	n	n	78	30	dCAG dye DR=n
NS(=O)(=O)c1ccc2c(c1)C1C=CCC1C(C1CC=CCC1)N2 (configuration not stated)	n	62	n	n	n	n	14
CCOC(=O)CC[C@@H]1CC[C@]2(CCCN(Cc3nccs3)C2)O1	x	n	x	x	x	x	x
FC(F)(F)c1ccccc1/C=N/n1c(COc2ccccc2)n[nH]c1=S	n	44	n	n	n	n	5.5
Cc1ccc(-n2ncc3c(NCc4ccco4)ncnc32)cc1C	n	n	n	n	n	x	x
O=C(CSc1nnc(-c2ccc(Cl)cc2)n1Cc1ccco1)Nc1cccc2ccccc12	x	n	x	x	x	x	x
COc1ccccc1N1CCN(C(=O)c2ccc3c(c2)nc(C)n3-c2cc(OC)c(OC)c(OC)c2)CC1	x	n	x	x	x	x	x
O=C(Nc1ccccc1C(=O)O)c1cc(S(=O)(=O)Nc2ccccc2)ccc1Cl	n	46	n	n	n	35	7.3
Cc1cc(-c2n[nH]c(=S)n2N=Cc2ccc(-c3ccccc3)cc2)n[nH]1	x	41.5	x	x	x	35.3	8.9

Bioassay records (PubChem)
